Results: the supplement of paper PMC6555819

Key:
Test in all cases: PBM binding z-score (relative to random genomic background probes); higher = stronger binding; sequences stand for … in GC…GCGATTGACAGCGTAGAATGAAGG
[1] = system: FXR:RXRa (NR concentration 270 nM, RXRa partner concentration 90 nM)
In short: (§1)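 The probes on custom Agilent 4×180K protein-binding microarrays were double-stranded, with 34-nt variable regions bearing direct-repeat seeds, single-nucleotide variants, half-site ablations and random human genomic background sequences. Incubation lasted 1 h with ligand-free nuclear receptor dimers in PBS pH 7.4, 2% milk, 0.02% Triton X-100, 1 mM DTT, 0.2 mg/mL BSA and 0.4 mg/ml salmon testes DNA. Antibodies against each partner (one per run) detected bound dimers, and fluorescence scans were regression-normalized. Binding z-scores take the random background probes as reference.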

[2] = system: LXRa:RXRa (NR concentration 270 nM, RXRa partner concentration 90 nM)
In short: as §1

[3] = system: LXRa homodimer (NR concentration 270 nM)
In short: as §1

[4] = system: LXRb:RXRa (NR concentration 270 nM, RXRa partner concentration 90 nM)
In short: as §1

[5] = system: LXRb homodimer (NR concentration 270 nM)
In short: as §1

[6] = system: PPARa:RXRa (NR concentration 270 nM, RXRa partner concentration 90 nM)
In short: as §1

[7] = system: PPARg:RXRa (NR concentration 180 nM, RXRa partner concentration 90 nM)
In short: as §1

[8] = system: PPARg:RXRa 270nM:90nM, anti-RXR (NR concentration 270 nM, RXRa partner concentration 90 nM)
In short: as §1

[9] = system: PPARg:RXRa 30nM:10nM, anti-RXR (NR concentration 30 nM, RXRa partner concentration 10 nM)
In short: as §1

[10] = system: PPARg:RXRa 90nM:30nM, anti-RXR (NR concentration 90 nM, RXRa partner concentration 30 nM)
In short: as §1

Sequence	PBM binding z-score [1]	PBM binding z-score [2]	PBM binding z-score [3]	PBM binding z-score [4]	PBM binding z-score [5]	PBM binding z-score [6]	PBM binding z-score [7]	PBM binding z-score [8]	PBM binding z-score [9]	PBM binding z-score [10]
GATACAGGGTCAAGGCCAGAGAACGCGTATTGAT	6.78	4.32	0.0774	3.59	-0.239	5.57	5.91	5.64	2.25	4.54
GCGACTGGGGCAAAGCAGGTGACCATAAGGTTGG	-0.334	-0.7	-0.835	-0.574	-1.48	1.09	0.993	1.27	-0.349	0.239
AGAACGAGGTCAATGAGTTGATAGCACGGGTGGC	7.39	5.21	0.873	4.04	1.3	5.6	6.36	6.01	3.19	5.11
AGAACGAGGGCTCGCTGAGTTGATAGCAGAGTAG	-0.628	-0.88	-0.835	-0.918	-1.31	-0.747	0.239	-0.824	-0.528	-0.552
TCATGTAGATCAGCAGGTTAAGAAAGCTGGCCAA	-0.0707	0.39	-0.338	0.259	-0.58	0.606	-0.175	1.5	2.67	2.16
AGTCAAAGTTCATCTAGGAAACGTAAGATATGCT	6.71	5.87	4.88	3.9	2.09	4.85	6.43	6.21	3.53	5.16
ATCTCTAGGTAACTAGTTCAGTGAAAGAGAGGAC	0.133	0.11	-0.0189	0.143	0.75	0.794	0.87	0.974	0.417	0.722
GGAACGAGGGCAAGTTGATAGCTGAGTTTGATGG	0.775	0.137	-0.459	0.185	-0.455	1.59	0.992	1.03	0.138	0.467
GGAACGAGGGCAAGGTTGATAGCATCTGTCGACG	0.705	0.414	-0.458	0.32	-0.386	2.82	4.49	5.17	3.62	4.91
ACTAGCAGGCCATGGGTCACTCAAGATTAGTCCG	0.425	0.807	-0.304	0.694	-0.564	2.85	4.82	5.14	4.15	5.31
CTACCAAGGTGAACAAGGTCGTTGATTACTATTC	1.47	1.38	0.19	1.91	-0.383	2.45	1.12	1.4	0.0996	0.622
GCGACTGGGGCAAAGCAGCTTACCATAAGGTTGG	-0.808	-0.965	-0.698	-0.42	-1.09	0.229	1	1.18	-0.326	0.688
AGAATGAGGTTATTAAGATCAGAGAATTGCGGTC	1.56	1.62	0.0516	1.19	0.109	2.71	1.59	1.75	0.553	1.22
CGAACTAGGTTATCCAGGACAGTGAATACATTGA	0.556	0.403	0.239	0.204	-0.168	2.31	2.82	2.24	0.585	1.4
ATCTCTAGGTAAAGATAGTACAGTGAATGCAAAT	0.368	1.08	0.357	0.211	0.424	0.263	1.13	0.762	0.819	0.761
TGTAGTTGGTCAAAGGTCACACACTCGAAATGCG	5.82	5.9	3.8	5.42	1.98	6.69	11	9.78	10.1	11.7
CCGACTGGGGCAAAGGTTACCAGACTCAGTACGA	1.56	1.7	-0.36	1.99	-1.21	5.91	10.5	8.66	8.75	9.25
TTACCACGGTGAGCTGAGGTCGTTGATCCAACTC	0.647	0.233	-0.365	0.375	-1	0.798	-0.279	0.206	-0.397	-0.177
CCAGATAGGTGAGAAGGTAACTCAGCCTCGATTA	-0.0268	0.168	0.00136	0.105	-0.314	1.14	1.1	2.3	0.791	1.76
ATCTCTAGGTAGCAAGTTCAGTGAAAGAGAGGAC	0.337	0.333	0.238	0.0819	0.153	0.475	0.327	0.887	0.0265	0.756
ATCTCTAGGTAAAGTTAGTTCAGTGAATGCAAAT	0.83	3.72	0.641	0.747	0.893	0.661	0.555	1.07	0.112	1.03
GCTGCTACGTCAGGTTGGTCAGCTAACGGGTACG	-0.416	-0.646	-0.592	-0.968	-0.619	-0.713	-0.0701	-0.954	-0.756	-0.888
CAAACTAGGTCAAGACGTCAAAGTCCGCTTCCCG	3.84	2.6	0.426	1.79	0.329	4.81	7.43	6.72	4.47	6.25
TCTGCTAGGTCAGTGGGTCAGCTAACGAGCTGCC	1.49	1.09	-0.548	0.738	0.0153	3.41	5.03	4.53	2.11	3.51
